Sampled rows, rich in hits. Any-hit rate of the full collection: about 21%.
NS1 inh: blocks influenza NS1 protein function; Potency, µM (highest dose often 46.1 µM); 0.4% of 270,000 active; AID 2326; calls by dose curve; note: actives are rising curves; nearly all actives have a fitted effect of over 50% in size
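OD600 was taken as the measure of yeast growth restored by compound in an NS1-expressing S. cerevisiae strain. Cells had been washed out of glucose medium and diluted 1:100 into galactose -URA medium, pH 6.0.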
Pf growth 96h: P. falciparum growth inhibition at 96 hour, primary screen for plastid delayed-death inhibitors | AID 504834 | Potency, µM (titrated, usually from 28.7 µM), usual class: inhibitors | 6.9% of 320,000 active | P. falciparum luciferase reporter growth, 96 h
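Two parasite generations (96 h, 37 C, 5% CO2) of compound exposure in infected erythrocytes (0.05% parasitemia, 2% hematocrit). Luciferase-reporter P. falciparum; decreased luminescence indicates inhibited growth, aimed at apicoplast-acting delayed death.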
Shiga inhibitor: Shiga toxin inhibition. Vero cells, Shiga toxin protein synthesis inhibition reporter. inhibition, % at 38.7 µM. 9.2% of 290,000 active; in the data active = inhibition mostly above about 28%, no sharp cut-off; inactive = mostly below about 43%
Sm TGR inh: blocks Schistosoma mansoni thioredoxin glutathione reductase. purified TGR, DTNB reduction, TNB absorbance 405 nm. Potency, µM (highest dose often 114 µM), most hits filed as inhibitors. 3% of 360,000 active. AID 485364; note: nearly all actives have a fitted effect of over 60% in size
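First, TGR (20 nM dispensed) and NADPH were mixed with compound. Second, a 15 min room-temperature incubation followed. Third, further NADPH and then DTNB were added to start the reaction. Finally, TNB absorbance was monitored kinetically.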
CHX counter: counter-screen for Shiga toxin inhibitors: cycloheximide protein synthesis inhibition | cell reporter, cycloheximide protein synthesis inhibition counterscreen | max response, % | 12% of 300,000 active | AID 2314; in the data active = max response mostly above about 13%, no sharp cut-off; inactive = mostly below about 14%; note: read at 38.3 µM for the half of the compounds with a filed dose
Pf growth 48h: P. falciparum growth inhibition at 48 hours (one generation). P. falciparum luciferase growth in erythrocytes, 48 h. Potency, µM (top dose mostly 28.7 µM), usual class: inhibitors. 5.9% of 310,000 active. AID 504832
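Luciferase-expressing P. falciparum in infected erythrocytes (2% hematocrit, 0.1% parasitemia final) in RPMI 1640/0.5% Albumax were exposed to compound for 48 hours at 37 C, 5% CO2; growth read as luminescence.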
Hits are given with their value; . = inactive; ? = inconclusive; / = not tested or not shown; + = active, no number. Unless noted, calls come from the whole dose curve; as a rule, active = well fitted curve in the direction sought with a large enough effect; inconclusive = small, poorly fitted or top-dose-only effect, or another doubt; inactive = no such curve, though single readings can be large; an effect the other way counts as inactive or inconclusive.

SMILES	NS1 inh	Pf growth 96h	Shiga inhibitor	Sm TGR inh	CHX counter	Pf growth 48h
CCC1=C(OC(=O)N(CC)CC)N2C(=O)OC(=NCC(=O)OC)[C@]2(Cc2ccccc2)[C@H]2C1=CC[C@H]1C(=O)N(CC(=O)OC)C(=O)[C@H]12	.	?	.	.	.	12µM
COc1ccc(C(=O)O/N=C2\CCCc3nonc32)cc1	.	.	.	.	.	.
CC(C)(C)N/N=C1\CC(c2ccccc2)Oc2ccccc21 (stereo unspecified)	.	?	.	.	.	?
Cc1c(O)c(CN(C)C)cc2c1oc(=O)c1ccccc12	.	2.1µM	.	.	.	4.1µM
O=C(COC(=O)C1=COCCO1)NC1CCCCCCC1	/	.	45.7	?	28.7	.
C=CCNC(=S)Nc1sc2c(c1C(N)=O)CCCC2	.	.	.	.	14.7	.
Cc1ccc(C(CC(=O)N2CCOCC2)c2ccco2)cc1 (stereo unspecified)	?	/	.	28.2µM	.	?
CSc1nnc(N2C(=O)C(O)=C(C(=O)c3ccco3)C2c2ccccc2)s1 (stereo unspecified)	.	.	.	?	.	.
CC(=O)c1ccc(C(=O)NC2CC(C)(C)Cc3c2cnn3-c2ccccc2)cc1 (stereo unspecified)	.	?	.	.	19	.
COc1ccc(Nc2nc(-c3cccs3)nc3ccccc23)c(OC)c1	.	?	.	.	.	.
COc1ccc(C(=O)Nc2ccc3c(c2)OCCO3)cc1Br	.	?	34	.	19	.
COc1ccc(CCNC(=O)c2cc(-c3cc(Cl)ccc3O)n[nH]2)cc1OC	.	.	.	.	.	?
COc1ccc(N2Nc3n[nH]c(N)c3N2)cc1	.	.	58	.	43	.
COc1cc(OC)c(OC)cc1CNC(=O)c1cc(=O)[nH]c2ccccc12	.	.	.	.	.	.
CCCCCC/C=C/c1ccc(OC)c(C2C3C=CCC(C)C3C(=O)N2Cc2ccccc2)c1 (stereo unspecified)	/	/	.	/	.	/
CC(=O)c1ccc(NC(=O)CN2CCCC2)cc1	.	?	27.5	.	27.1	.
CCC(C)(C)C1CCC2(CC1)NC(=O)N(CC(=O)NCCc1c[nH]c3ccccc13)C2=O (stereo unspecified)	/	?	/	.	/	?
Cc1ccc(Cl)cc1NCc1nnc2n1CCCCC2	/	/	/	.	/	/
CC(C)c1ccc(OCc2nc(-c3ccccn3)no2)c(Br)c1	.	.	66.8	.	46.3	.
COc1cc2c3nnc(-c4ccc(F)cc4)c-3cn(Cc3ccccc3F)c2cc1OC	/	0.74µM	.	.	.	0.37µM
O=C(NCc1ccc(Cl)cc1)c1ccc2oc(=O)n(Cc3ccccc3)c2c1	/	/	/	.	/	/
CN(C(=S)Nc1cccnc1)c1ccc(O)cc1	.	.	23	.	.	.
COc1cccc(CN2CCNC(=O)C2CC(=O)NCCn2ccc3ccccc32)c1OC (stereo unspecified)	.	?	.	/	.	11.7µM
NC(N)=Nc1ccc(N=C(N)N)cc1	.	8.3µM	.	.	.	?
Cc1ccccc1OCC(O)CN1C(=O)c2ccccc2C1=O (stereo unspecified)	.	.	38.7	.	37.1	.
SMILES	NS1 inh	Pf growth 96h	Shiga inhibitor	Sm TGR inh	CHX counter	Pf growth 48h
O=c1[nH]c2ccccc2nc1/C=C(\O)c1cccs1	.	.	109.0	.	42.2	.
CCC1CN(C)C2Cc3c([nH]c4ccccc34)C(=O)CC1C2C(=O)OC (stereo unspecified)	.	.	.	45µM	.	.
O=C(CSCc1ccccc1Cl)NNC(=S)Nc1ccccc1	.	.	.	.	10.5	.
O=C(O)c1cc([N+](=O)[O-])ccc1NCCO	.	.	.	.	.	.
Cc1cc(C)n(CC(O)COCc2ccccc2)n1 (stereo unspecified)	.	11.7µM	.	.	.	.
CCN(CC)CCN1C(=O)C2C3c4ccccc4C(c4ccccc43)C2C1=O (stereo unspecified)	.	5.22µM	.	.	.	?
Cc1cc(C)nc(Nc2ccc(F)cc2)n1	.	.	.	.	.	?
COc1ccc(CN2C(=O)C(Cc3ccccc3)Nc3ncnc(N4CCc5ccccc5C4)c32)cc1 (stereo unspecified)	/	5.22µM	/	?	/	7.38µM
CC1(C)CC(=O)C(C=Nc2ccc3c(c2)OCO3)=C(O)C1	.	/	81.4	.	39.1	.
N#Cc1nc(-c2ccc(F)cc2)oc1N1CCC(C(N)=O)CC1	.	.	.	.	.	.
COc1ccc(CN2CC[C@H]3C=CCc4cccc(c43)C2)cc1	/	?	/	28µM	/	3.7µM
CC(NC(=O)c1ccccc1)c1nc2ccccc2n1Cc1ccc(Cl)cc1 (stereo unspecified)	/	/	/	.	/	/
CN(C)C(=O)c1c(NC(=O)c2ccco2)sc2c1CCCCC2	.	.	.	?	16	.
CCCn1c(/N=C/c2ccccc2O)nc2ccccc21	.	?	.	.	.	.
Nc1cc2c(cc1Cl)N(Cc1ccccc1)C(=O)CO2	/	.	/	.	/	.
CCOc1cc(Br)c(CN2C(=O)NC3(CCCCCC3)C2=O)cc1OCC	.	?	.	.	.	.
CCN=C1SC(CC(=O)Nc2ccccc2)C(=O)N1CC (stereo unspecified)	.	?	.	.	.	.
NC(=O)Cc1ccc(C(=O)c2ccc(Cl)cc2)s1	/	.	57	.	.	.
CCOc1ccccc1NC(=O)COc1cccc2c(=O)n(CCOC)ccc12	/	/	/	.	/	/
O=[N+]([O-])c1ccc2c(c1)nc1n2CCSC1	.	.	.	.	.	.
CN1CCCC1CCNC1C2CC3CC(C2)CC1C3 (stereo unspecified)	.	?	.	.	.	.
Cc1ccc(F)cc1NC(=O)Cn1c(=O)nc(-c2ccccc2F)c2cc(Cl)ccc21	/	/	/	.	/	/
O=C(Nc1nc(-c2ccc(S(=O)(=O)N3CCCC3)cc2)cs1)C1COc2ccccc2O1 (stereo unspecified)	7.94µM	.	.	.	.	9.28µM
O=C(Nc1cccnc1)c1ccccc1F	.	.	.	.	.	.
Cc1cccc(C(=O)Nc2ccc(-c3nc4ccccc4s3)cc2Cl)c1	/	/	/	.	/	/
SMILES	NS1 inh	Pf growth 96h	Shiga inhibitor	Sm TGR inh	CHX counter	Pf growth 48h
O=C(N/N=C\c1ccc([N+](=O)[O-])s1)C1COc2ccccc2O1 (stereo unspecified)	.	.	.	?	.	?
COc1ccccc1NC(=O)c1cc(C(=O)Nc2ccccc2OC)cc(N2C(=O)CCC2=O)c1	.	.	.	?	.	.
C/C(=N\Nc1cccc([N+](=O)[O-])c1)c1ccccc1O	/	.	73	.	33	.
Cc1nc(N)sc1-c1csc(Nc2cccc(O)c2)n1	.	.	.	?	14	.
COc1ccc(C2c3ccc(O)cc3Oc3ncn(Cc4ccco4)c(=N)c32)cc1OC (stereo unspecified)	.	.	.	.	.	?
COc1cc(-c2oc3cc(O)cc(O)c3c(=O)c2O[C@@H]2O[C@H](CO)[C@@H](O)[C@H](O)[C@H]2O)cc(OC)c1O	/	/	.	/	.	/
CCOc1ccc(/C=C/C(=O)c2ccc(-c3ccccc3)cc2)cc1	.	.	.	.	.	.
Cc1ccc(Cn2ccc(NC(=O)c3cc(-c4ccc(Cl)cc4)on3)n2)cc1	.	.	.	.	.	.

Bioassay records (PubChem)
